The supplement of paper PMC10849652
Targets with a hit are over-represented here; the source holds about 7,900 in all. About 0.6% of all pairs of compound and target were hits.

What was measured:
Test in all cases: log2 fold change, soluble protein after heating vs DMSO (PISA); higher = thermal stabilisation; K562 cells, 10 uM, 30 min; active = over 0.2 and 3.5 SD of the protein, either way, in both replicates (recomputed)
[1] = compound: C1=CC=C(C=C1)[C@H](COC2=CC3=C(C=C2)NC(=O)N3)NC(=O)C4=CC=CN(C4=O)CC5=CC(=C(C=C5)F)F
Procedure, shortened: (§1)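 Values are thermal stability changes relative to control samples and are taken from duplicates. They are stated as log2 fold changes. Before quantification by TMTpro 16plex LC-MS/MS with equalised channel sums, K562 cells at 2×10^6 cells/mL were treated with 10 μM compound for 30 min, heated in aliquots for 3 min across 48°C-58°C, pooled, extracted in PBS with 0.5% NP-40 at 4°C, and centrifuged at 21,000xg for 90 min to give the soluble supernatant.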

[2] = compound: CC1=C(SC2=C1C(=N[C@H](C3=NN=C(N32)C)CC(=O)N)C4=CC=C(C=C4)Cl)C
Procedure, shortened: as §1

[3] = compound: Cc1sc2c(c1C)C(c1ccc(Cl)cc1)=N[C@@H](CC(=O)OC(C)(C)C)c1nnc(C)n1-2
Procedure, shortened: as §1

[4] = compound: c1ccc([C@@H]2C[C@H]2NC2CCNCC2)cc1
Procedure, shortened: as §1

[5] = compound: CC1=C2C(=CC=C1)N=C(N(C2=O)C3=CC=CC=C3C)CN4C=NC5=C(N=CN=C54)N
Procedure, shortened: as §1

Measured: log2 fold change

TMEM268 isoform 3 (UniProt Q5VZI3)
Sequence of UniProt Q5VZI3 (Q5VZI3 whole entry, looked up): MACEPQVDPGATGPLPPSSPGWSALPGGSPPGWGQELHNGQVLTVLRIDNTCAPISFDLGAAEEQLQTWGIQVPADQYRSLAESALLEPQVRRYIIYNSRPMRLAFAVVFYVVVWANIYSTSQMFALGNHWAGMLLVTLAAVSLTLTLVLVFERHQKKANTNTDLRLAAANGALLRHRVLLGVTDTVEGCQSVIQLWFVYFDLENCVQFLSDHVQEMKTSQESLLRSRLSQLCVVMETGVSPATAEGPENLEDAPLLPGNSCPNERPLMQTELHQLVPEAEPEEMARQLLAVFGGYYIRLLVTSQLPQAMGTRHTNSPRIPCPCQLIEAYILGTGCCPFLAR
inactive: [1] -0.008 | [2] 0 | [3] 0.151 | [4] 0.063

UQCR10 (UniProt Q9UDW1)
Sequence of UniProt Q9UDW1 (Q9UDW1 whole entry, looked up): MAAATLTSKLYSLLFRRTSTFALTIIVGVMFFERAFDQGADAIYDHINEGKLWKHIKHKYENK
inactive: [1] -0.032 | [2] 0.036 | [5] 0.142 | [3] -0.131 | [4] -0.009

VPS35L (UniProt Q7Z3J2)
Sequence of UniProt Q7Z3J2 (Q7Z3J2 whole entry, looked up): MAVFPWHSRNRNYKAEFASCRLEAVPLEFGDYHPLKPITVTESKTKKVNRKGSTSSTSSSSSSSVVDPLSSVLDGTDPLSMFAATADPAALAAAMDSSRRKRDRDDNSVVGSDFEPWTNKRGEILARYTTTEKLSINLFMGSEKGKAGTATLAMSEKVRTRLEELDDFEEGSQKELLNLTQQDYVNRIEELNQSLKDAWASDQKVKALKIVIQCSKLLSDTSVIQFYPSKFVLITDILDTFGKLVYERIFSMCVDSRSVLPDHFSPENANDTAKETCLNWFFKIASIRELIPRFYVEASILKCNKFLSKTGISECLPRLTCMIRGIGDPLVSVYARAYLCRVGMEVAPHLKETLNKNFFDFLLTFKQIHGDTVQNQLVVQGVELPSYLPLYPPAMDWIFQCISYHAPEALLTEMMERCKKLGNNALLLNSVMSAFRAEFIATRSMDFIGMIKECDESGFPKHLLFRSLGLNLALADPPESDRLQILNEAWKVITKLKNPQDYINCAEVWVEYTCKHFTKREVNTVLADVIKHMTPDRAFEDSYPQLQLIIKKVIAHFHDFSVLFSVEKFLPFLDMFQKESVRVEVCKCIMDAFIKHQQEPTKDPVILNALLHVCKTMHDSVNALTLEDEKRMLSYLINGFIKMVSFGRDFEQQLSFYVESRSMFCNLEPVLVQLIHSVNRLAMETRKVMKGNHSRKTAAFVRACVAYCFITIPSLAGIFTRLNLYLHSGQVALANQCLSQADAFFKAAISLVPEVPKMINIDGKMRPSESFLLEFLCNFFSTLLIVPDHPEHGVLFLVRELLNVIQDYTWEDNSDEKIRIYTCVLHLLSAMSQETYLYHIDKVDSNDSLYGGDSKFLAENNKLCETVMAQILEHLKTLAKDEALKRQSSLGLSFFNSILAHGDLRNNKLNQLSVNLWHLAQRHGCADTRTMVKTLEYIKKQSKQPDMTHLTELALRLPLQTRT
inactive: [1] -0.046 | [2] -0.13 | [5] 0.011 | [3] -0.024 | [4] 0

TXNRD1 isoform 7 (UniProt Q16881)
Sequence of UniProt Q16881 (Q16881 whole entry, looked up): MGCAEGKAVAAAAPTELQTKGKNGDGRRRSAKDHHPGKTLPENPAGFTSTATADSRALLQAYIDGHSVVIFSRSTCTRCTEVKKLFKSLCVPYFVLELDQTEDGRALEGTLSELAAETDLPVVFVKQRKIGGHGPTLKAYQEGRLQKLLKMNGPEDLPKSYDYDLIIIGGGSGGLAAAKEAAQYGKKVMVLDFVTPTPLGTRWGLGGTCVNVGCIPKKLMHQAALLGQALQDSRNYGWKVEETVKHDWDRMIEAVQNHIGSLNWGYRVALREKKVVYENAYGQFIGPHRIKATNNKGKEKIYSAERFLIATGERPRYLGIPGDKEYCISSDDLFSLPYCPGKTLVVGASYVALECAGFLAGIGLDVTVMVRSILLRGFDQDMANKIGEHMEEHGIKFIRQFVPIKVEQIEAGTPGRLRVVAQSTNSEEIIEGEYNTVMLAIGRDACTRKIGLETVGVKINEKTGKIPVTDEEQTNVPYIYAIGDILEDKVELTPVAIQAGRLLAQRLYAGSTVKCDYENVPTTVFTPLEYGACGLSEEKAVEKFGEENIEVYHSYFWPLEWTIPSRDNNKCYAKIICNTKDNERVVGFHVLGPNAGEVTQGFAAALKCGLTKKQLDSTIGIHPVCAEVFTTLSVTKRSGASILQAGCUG
inactive: [1] 0.046 | [5] 0.138

UBAP2L (UniProt F8W726)
inactive: [1] -0.05 | [3] 0.046

ULBP1 (UniProt Q9BZM6)
Sequence of UniProt Q9BZM6 (Q9BZM6 whole entry, looked up): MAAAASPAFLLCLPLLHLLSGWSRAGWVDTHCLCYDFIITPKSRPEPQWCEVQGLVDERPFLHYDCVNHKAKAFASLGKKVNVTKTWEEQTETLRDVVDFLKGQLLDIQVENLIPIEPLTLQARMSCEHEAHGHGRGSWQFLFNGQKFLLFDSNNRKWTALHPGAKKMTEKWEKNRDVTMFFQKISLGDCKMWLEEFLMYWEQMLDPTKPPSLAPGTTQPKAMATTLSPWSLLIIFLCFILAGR
inactive: [2] 0.014 | [5] -0.001 | [3] -0.036 | [4] -0.038

TRIM5 (UniProt Q9C035)
Sequence of UniProt Q9C035 (Q9C035 whole entry, looked up): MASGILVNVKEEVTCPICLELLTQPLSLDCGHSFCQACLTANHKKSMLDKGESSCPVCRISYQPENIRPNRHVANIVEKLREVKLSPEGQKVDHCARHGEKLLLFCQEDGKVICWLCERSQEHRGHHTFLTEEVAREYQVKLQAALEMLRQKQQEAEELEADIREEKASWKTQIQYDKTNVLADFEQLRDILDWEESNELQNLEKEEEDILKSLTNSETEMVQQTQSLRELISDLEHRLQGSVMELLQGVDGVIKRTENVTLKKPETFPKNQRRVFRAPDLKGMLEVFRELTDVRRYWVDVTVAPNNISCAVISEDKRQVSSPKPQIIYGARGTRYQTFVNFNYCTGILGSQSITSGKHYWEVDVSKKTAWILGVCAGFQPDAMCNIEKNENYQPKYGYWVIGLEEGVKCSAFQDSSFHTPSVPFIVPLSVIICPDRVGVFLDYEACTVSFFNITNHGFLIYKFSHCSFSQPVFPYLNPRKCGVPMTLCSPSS
inactive: [2] 0.021 | [5] 0.023 | [3] 0.155 | [4] -0.004

TVP23C (UniProt Q96ET8)
Sequence of UniProt Q96ET8 (Q96ET8 whole entry, looked up): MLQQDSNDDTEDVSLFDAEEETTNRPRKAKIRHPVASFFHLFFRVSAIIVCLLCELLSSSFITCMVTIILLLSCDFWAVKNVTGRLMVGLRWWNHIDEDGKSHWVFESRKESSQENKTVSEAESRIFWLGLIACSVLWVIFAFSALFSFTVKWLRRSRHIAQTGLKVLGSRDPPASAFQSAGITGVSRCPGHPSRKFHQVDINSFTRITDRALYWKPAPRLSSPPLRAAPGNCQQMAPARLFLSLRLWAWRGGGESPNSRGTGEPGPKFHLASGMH
inactive: [2] 0.048 | [5] 0.041 | [3] 0.029 | [4] 0.086

WARS1 (UniProt G3V277)
inactive: [1] -0.075 | [5] 0.283 | [3] 0.076

UBE3D (UniProt Q7Z6J8)
Sequence of UniProt Q7Z6J8 (Q7Z6J8 whole entry, looked up): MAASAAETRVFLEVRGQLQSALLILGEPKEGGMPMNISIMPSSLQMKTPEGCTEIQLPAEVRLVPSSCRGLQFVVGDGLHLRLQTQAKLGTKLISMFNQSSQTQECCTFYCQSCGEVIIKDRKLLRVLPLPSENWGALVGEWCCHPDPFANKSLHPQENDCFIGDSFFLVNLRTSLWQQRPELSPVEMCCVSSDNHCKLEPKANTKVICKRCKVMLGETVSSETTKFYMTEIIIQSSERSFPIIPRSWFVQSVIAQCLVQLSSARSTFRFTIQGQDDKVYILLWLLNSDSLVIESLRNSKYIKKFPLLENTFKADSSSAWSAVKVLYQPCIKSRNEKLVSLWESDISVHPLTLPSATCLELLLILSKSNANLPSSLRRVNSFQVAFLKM
inactive: [1] 0.034 | [2] 0.057 | [5] 0.001 | [3] -0.051 | [4] 0.009

UNC119B (UniProt A6NIH7)
Sequence of UniProt A6NIH7 (A6NIH7 whole entry, looked up): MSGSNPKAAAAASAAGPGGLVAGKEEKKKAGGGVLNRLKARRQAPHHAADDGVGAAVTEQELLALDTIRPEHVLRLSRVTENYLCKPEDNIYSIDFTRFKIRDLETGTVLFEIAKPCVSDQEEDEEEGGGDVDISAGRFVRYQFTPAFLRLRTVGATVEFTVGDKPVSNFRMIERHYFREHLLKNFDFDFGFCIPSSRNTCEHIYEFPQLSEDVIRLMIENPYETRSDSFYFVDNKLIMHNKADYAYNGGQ
inactive: [1] -0.093 | [2] -0.013 | [5] 0.094 | [3] -0.016 | [4] -0.009

WDR43 (UniProt Q15061)
Sequence of UniProt Q15061 (Q15061 whole entry, looked up): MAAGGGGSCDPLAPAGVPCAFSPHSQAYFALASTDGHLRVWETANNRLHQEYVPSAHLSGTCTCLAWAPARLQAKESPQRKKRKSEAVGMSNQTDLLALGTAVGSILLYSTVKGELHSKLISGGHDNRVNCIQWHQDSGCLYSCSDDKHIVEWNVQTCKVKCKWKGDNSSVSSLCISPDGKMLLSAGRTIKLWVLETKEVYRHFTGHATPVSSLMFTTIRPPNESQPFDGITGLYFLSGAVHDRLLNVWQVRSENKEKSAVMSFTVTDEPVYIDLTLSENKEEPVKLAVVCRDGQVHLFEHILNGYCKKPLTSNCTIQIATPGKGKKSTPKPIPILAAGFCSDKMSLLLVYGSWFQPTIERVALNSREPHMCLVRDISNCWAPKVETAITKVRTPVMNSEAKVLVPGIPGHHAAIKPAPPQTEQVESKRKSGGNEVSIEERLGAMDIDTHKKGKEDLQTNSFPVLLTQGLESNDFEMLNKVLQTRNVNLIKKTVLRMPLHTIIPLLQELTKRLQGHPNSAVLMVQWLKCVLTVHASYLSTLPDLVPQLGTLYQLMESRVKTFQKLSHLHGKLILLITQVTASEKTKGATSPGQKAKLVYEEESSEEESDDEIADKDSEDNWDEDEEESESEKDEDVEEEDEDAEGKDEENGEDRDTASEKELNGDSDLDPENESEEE
inactive: [1] 0.026 | [2] 0.027 | [5] 0.009 | [3] -0.009 | [4] 0.001
